# Measurements: PubChem BioAssay (NCI)
# Compounds without any hit were thinned out: in the full panel of roughly 83,000, 20% have a hit.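 Cell lines were cultured in 96-well plates, exposed to a single compound concentration, and assessed for percent growth 48 hours later.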 A number with no mark means an inactive call. The source made the active and inactive calls. How the source made its calls: active means growth percent below 10; inactive means the rest.
# Test system: MDA-MB-468 breast
# Test: NCI-60 one-dose screen, 48 h (100 = growth as untreated, 0 = no growth, -100 = all killed)
# Conditions: 10 µM unless noted
row,SMILES,growth
1,CCCCC[C@H]1C/C=C2/C(=O)C=C[C@@H]2C/C=C\CCCC(=O)O1,-50.6% (active)
2,O=C1C(Cl)C(c2ccccc2Cl)N1n1cnnc1 (stereo not given),106%
3,C/C(=N\Nc1ccc([N+](=O)[O-])cc1[N+](=O)[O-])c1ccc(Br)cc1,108%
4,COc1ccc(C(C)c2cc(OC)c(OC)c(OC)c2)cc1 (stereo not given),41.6%
5,CCCCOc1nc2ccc(Cl)cc2cc1/C=C/C(=O)/C=C1/CC(c2cc3cc(Cl)ccc3nc2OCCCC)Nc2ccccc2N1 (stereo not given),103%
6,C/C(N)=C(\C#N)C(=O)c1ccccc1,97.7%
7,CCCCCCCCCCCCNC(=S)N/N=C/c1ccccc1O,53.1%
8,CCCc1nc2ccccn2c1Nc1ccc(C(=O)NO)cc1,87.9%
9,COC(=O)CCC(=O)c1ccccc1,115%
10,COc1ccc(-c2cnnn2-c2nonc2-n2cccc2)cc1OC,40.1%
11,CC1CCCN(CCCCCOc2ccc3oc4ccccc4c(=O)c3c2)C1 (stereo not given),52.2%
12,O=C(Nc1nc2ccc([N+](=O)[O-])cc2s1)Nc1ccccc1Br,33.2%
13,Cc1cc(C)c(S(=O)(=O)/N=c2/n(-c3ccccc3)nc3n2CCN3C2=NCCN2)c(C)c1,30%
14,O=C1Nc2ccccc2SC1c1ccccc1Cl (stereo not given),29.9%
15,O=C(NCO)c1ccccc1,110%
16,CCn1cc(C(=O)N/N=C/c2cccc(F)c2)c(=O)c2cc(F)c(N3CCNC(C)C3)c(F)c21 (stereo not given),71.6%
17,CCc1cccc2c1S/C(=C/c1ccc(OC)cc1)C2=O,27.3%
18,CCOC(=O)c1cn2c3c(cc(C)cc3c1=O)C(=O)/C(=C/c1ccccc1)C2,84.6%
19,C#CC[C@@H]1C[C@]2(C)[C@H]3CC[C@@H]4[C@H]5C(C(=C)C)CC[C@]5(C(=O)NCCCN5CCN(CCCN)CC5)CC[C@@]4(C)[C@]3(C)CC[C@H]2C(C)(C)[C@H]1OC(C)=O (stereo not given in full),-76.5% (active)
20,COc1cccc(NC(=O)c2sc3nc(C)c(C(O)c4ccccc4)cc3c2N)c1 (stereo not given),14.3%

row,SMILES,growth
1,CC(C)c1cc(C(=O)O)c(O)c(C(C)C)c1.CC(C)c1cc(C(=O)O)c(O)c(C(C)C)c1.[Mn],120%
2,O=C1CSC(c2ccccc2Cl)N1c1nnc(Cn2cnnc2)o1 (stereo not given),27.2%
3,CC(=O)Nc1nc(C)c(-c2csc(Nc3ccccc3)n2)s1,4.66% (active)
4,NC(CSC(c1ccccc1)(c1ccccc1)c1ccc(Cl)cc1)C(=O)O (stereo not given),-6.09% (active)
5,CC(=O)c1ccc2oc(=O)n(Cc3ccc(C#N)cc3)c(=O)c2c1,108%
6,Cc1nn(-c2ccc(F)cc2)c2ncnc(Oc3ccc(NC(=O)Nc4ccc(Cl)c(C(F)(F)F)c4)cc3)c12,97.8%
7,O=C(Cc1ccccc1)c1ccc(O)c(Cl)c1,-1.16% (active)
8,O=C(Nc1ccncc1)C(=O)c1cn(S(=O)(=O)c2ccc(Oc3ccccc3)cc2)c2ccccc12,55.4%
9,CCCN=C1NC(=O)/C(=C/c2nc(-c3ccc(OC)cc3)n3ccccc23)S1,101%
10,NC1CCN(c2nc(Nc3cccc(C(F)(F)F)c3)c3c(=O)[nH]ccc3n2)CC1,-77.2% (active)
11,COc1ccc(Cn2cc3c(c2-c2ccc(OC)cc2)CCc2cnoc2-3)cc1,-7.25% (active)
12,O=C1c2c(c3c4cc(O)ccc4oc3c3[nH]c4ccccc4c23)C(=O)N1O,-48.7% (active)
13,CC(=O)OCCCCN1C=C/C(=C\C(=O)n2ccc3ccccc32)c2ccccc21,98.4%
14,COc1ccc(OC)c(NC(=O)c2cc3oc4ccccc4c3cc2O)c1,96.9%
15,O=C(CNC(=O)c1cccc2ccccc12)Nc1ccccc1Cc1ccccc1,13.7% [5 µM]
16,C=C1C(=O)O[C@H]2[C@H]1CC/C(CNC(=O)c1c[nH]c3ccc(F)cc13)=C\CC[C@@]1(C)O[C@@H]21,-55.8% (active)
17,CC1(C)N=C(N)N=C(N)N1c1ccc(S(=O)(=O)Nc2nccs2)cc1,103%
18,C/C(=C(/c1ccccc1)c1ccc(N2C(=O)c3cccc4c(N5CCN(C)CC5)ccc(c34)C2=O)cc1)c1ccccc1,42.5%
19,CCCC1OC(c2ccc(C(C)C)cc2)OCC1CC (stereo not given),97.6%
20,Cc1ccc(NC(=O)c2ccc(CN3CCOCC3)c(C(F)(F)F)c2)cc1Oc1ccc(-c2[nH]nc3ncnc(N)c23)cc1,96.8%
